Common to all, as to assay: cross-link between two proteins; cross-linking mass spectrometry
Test [1] addresses Cytochrome b-c1 complex subunit 8 (UniProt Q9CQ69).
In test [2] the target is NADH dehydrogenase [ubiquinone] 1 beta subcomplex subunit 10 (UniProt Q9DCS9).
Test [3] addresses NADH dehydrogenase [ubiquinone] 1 beta subcomplex subunit 8, mitochondrial (UniProt Q9D6J5).
Test [4] deals with Dihydrolipoyllysine-residue succinyltransferase component of 2-oxoglutarate dehydrogenase complex, mitochondrial (UniProt Q9D2G2).
Dihydrolipoyllysine-residue succinyltransferase component of 2-oxoglutarate dehydrogenase complex, mitochondrial, sequence (Q9D2G2 whole entry, one chain of several): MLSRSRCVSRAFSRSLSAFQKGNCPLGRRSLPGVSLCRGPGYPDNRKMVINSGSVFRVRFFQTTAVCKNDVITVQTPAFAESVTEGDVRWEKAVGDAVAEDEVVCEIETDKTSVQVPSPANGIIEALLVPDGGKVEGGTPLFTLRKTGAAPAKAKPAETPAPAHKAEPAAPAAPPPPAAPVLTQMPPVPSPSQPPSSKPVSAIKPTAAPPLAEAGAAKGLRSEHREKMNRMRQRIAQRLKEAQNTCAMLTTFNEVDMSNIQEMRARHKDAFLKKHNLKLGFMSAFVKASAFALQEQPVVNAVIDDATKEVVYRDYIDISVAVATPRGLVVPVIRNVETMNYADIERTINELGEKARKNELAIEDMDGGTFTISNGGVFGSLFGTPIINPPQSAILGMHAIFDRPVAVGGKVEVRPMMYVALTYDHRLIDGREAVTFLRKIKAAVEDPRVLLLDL
Test [5] deals with Cytochrome b-c1 complex subunit 7 (UniProt Q9D855).
In test [6] the target is Cytochrome b-c1 complex subunit 1, mitochondrial (UniProt Q9CZ13).
Cytochrome b-c1 complex subunit 1, mitochondrial, sequence (Q9CZ13 whole entry, one chain of several): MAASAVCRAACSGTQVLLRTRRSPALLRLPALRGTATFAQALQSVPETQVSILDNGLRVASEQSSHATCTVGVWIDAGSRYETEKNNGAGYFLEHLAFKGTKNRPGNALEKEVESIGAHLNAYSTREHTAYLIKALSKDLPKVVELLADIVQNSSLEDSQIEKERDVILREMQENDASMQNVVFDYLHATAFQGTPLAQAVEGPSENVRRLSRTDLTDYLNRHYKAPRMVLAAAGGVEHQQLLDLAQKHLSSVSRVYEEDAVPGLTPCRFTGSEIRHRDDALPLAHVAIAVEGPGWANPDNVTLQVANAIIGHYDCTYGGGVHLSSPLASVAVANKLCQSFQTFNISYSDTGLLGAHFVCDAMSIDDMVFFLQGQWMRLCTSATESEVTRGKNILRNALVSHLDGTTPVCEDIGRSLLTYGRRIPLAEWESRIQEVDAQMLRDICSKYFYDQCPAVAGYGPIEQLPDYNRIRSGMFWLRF
Test [7] concerns the target Cytochrome b-c1 complex subunit 9 (UniProt Q8R1I1).
The target of test [8] is Cytochrome c oxidase subunit FA4 (UniProt Q62425).
Cytochrome c oxidase subunit FA4, sequence (Q62425 whole entry): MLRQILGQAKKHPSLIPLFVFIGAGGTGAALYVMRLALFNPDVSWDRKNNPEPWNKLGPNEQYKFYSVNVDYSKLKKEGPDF
The target in test [9] is Mitochondrial fission regulator 1-like (UniProt Q9CWE0).
Test [10] addresses NADH dehydrogenase [ubiquinone] 1 alpha subcomplex subunit 13 (UniProt Q9ERS2).
Test [11] addresses Isocitrate dehydrogenase [NAD] subunit alpha, mitochondrial (UniProt Q9D6R2).
The target of test [12] is ATP synthase peripheral stalk subunit d, mitochondrial (UniProt Q9DCX2).
ATP synthase peripheral stalk subunit d, mitochondrial, sequence (Q9DCX2 whole entry): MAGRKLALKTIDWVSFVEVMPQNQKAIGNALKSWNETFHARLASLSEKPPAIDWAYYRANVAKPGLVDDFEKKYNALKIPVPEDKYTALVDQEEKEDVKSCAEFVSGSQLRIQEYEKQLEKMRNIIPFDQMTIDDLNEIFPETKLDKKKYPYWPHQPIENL
Test [13] has as its target NADH dehydrogenase [ubiquinone] 1 alpha subcomplex subunit 9, mitochondrial (UniProt Q9DC69).
Test [14] concerns the target Mitochondrial import inner membrane translocase subunit Tim9 (UniProt Q9WV98).
For test [15], the target named is ATP synthase peripheral stalk subunit F6, mitochondrial (UniProt P97450).
ATP synthase peripheral stalk subunit F6, mitochondrial, sequence (P97450 whole entry): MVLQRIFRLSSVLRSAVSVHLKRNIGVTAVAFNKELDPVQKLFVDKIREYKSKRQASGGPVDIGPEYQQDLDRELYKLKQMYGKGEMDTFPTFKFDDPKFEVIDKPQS
For test [16], the target named is Cytochrome b-c1 complex subunit Rieske, mitochondrial (UniProt Q9CR68).
Test [17] concerns the target Cytochrome c1, heme protein, mitochondrial (UniProt Q9D0M3).
The target in test [18] is Methylmalonic aciduria type A homolog, mitochondrial (UniProt Q8C7H1).
The target in test [19] is Apoptosis-inducing factor 1, mitochondrial (UniProt Q9Z0X1).
Test [20] addresses Succinate dehydrogenase [ubiquinone] iron-sulfur subunit, mitochondrial (UniProt Q9CQA3).
The next test concerns the target ADP/ATP translocase 1 (UniProt P48962).
The target of test [21] is Cytochrome b-c1 complex subunit 6, mitochondrial (UniProt P99028).
Cytochrome b-c1 complex subunit 6, mitochondrial, sequence (P99028 whole entry, one chain of several): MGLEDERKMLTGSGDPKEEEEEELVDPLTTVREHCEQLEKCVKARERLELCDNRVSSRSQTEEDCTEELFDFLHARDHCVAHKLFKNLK
Test [22] addresses Cytochrome c oxidase subunit 6C (UniProt Q9CPQ1).
In test [23] the target is Cytochrome c oxidase subunit 7B, mitochondrial (UniProt P56393).
Cytochrome c oxidase subunit 7B, mitochondrial, sequence (P56393 whole entry, the tested form may be a part): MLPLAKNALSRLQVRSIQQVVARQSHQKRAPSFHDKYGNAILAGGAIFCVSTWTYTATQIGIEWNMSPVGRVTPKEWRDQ
The target of test [24] is FAST kinase domain-containing protein 2, mitochondrial (UniProt Q922E6).
Test [25] addresses Methylglutaconyl-CoA hydratase, mitochondrial (UniProt Q9JLZ3).
In test [26] the target is NADH dehydrogenase [ubiquinone] flavoprotein 1, mitochondrial (UniProt Q91YT0).
Test [27] addresses 2-oxoglutarate dehydrogenase complex component E1 (UniProt Q60597).
Test [28] has as its target ATP synthase F(0) complex subunit g, mitochondrial (UniProt Q9CPQ8).
In test [29] the target is ATP synthase peripheral stalk subunit OSCP, mitochondrial (UniProt Q9DB20).
ATP synthase peripheral stalk subunit OSCP, mitochondrial, sequence (Q9DB20 whole entry): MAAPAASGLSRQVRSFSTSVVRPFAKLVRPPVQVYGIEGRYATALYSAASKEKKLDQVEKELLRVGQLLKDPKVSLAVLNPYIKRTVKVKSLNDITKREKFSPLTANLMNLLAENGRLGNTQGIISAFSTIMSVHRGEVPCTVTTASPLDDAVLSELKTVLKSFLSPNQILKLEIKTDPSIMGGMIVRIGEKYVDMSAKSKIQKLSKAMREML
Test [30] concerns the target Dynamin-like GTPase OPA1, mitochondrial (UniProt P58281).
Another test deals with Protein FAM162A (UniProt Q9D6U8).
Protein FAM162A, sequence (Q9D6U8 whole entry): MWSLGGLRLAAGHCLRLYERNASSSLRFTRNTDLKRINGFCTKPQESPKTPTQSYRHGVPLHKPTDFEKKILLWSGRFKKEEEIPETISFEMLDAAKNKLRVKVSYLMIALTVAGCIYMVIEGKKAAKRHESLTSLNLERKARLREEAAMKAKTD
In test [31] the target is Heat shock protein 75 kDa, mitochondrial (UniProt Q9CQN1).
Heat shock protein 75 kDa, mitochondrial, sequence (Q9CQN1 whole entry): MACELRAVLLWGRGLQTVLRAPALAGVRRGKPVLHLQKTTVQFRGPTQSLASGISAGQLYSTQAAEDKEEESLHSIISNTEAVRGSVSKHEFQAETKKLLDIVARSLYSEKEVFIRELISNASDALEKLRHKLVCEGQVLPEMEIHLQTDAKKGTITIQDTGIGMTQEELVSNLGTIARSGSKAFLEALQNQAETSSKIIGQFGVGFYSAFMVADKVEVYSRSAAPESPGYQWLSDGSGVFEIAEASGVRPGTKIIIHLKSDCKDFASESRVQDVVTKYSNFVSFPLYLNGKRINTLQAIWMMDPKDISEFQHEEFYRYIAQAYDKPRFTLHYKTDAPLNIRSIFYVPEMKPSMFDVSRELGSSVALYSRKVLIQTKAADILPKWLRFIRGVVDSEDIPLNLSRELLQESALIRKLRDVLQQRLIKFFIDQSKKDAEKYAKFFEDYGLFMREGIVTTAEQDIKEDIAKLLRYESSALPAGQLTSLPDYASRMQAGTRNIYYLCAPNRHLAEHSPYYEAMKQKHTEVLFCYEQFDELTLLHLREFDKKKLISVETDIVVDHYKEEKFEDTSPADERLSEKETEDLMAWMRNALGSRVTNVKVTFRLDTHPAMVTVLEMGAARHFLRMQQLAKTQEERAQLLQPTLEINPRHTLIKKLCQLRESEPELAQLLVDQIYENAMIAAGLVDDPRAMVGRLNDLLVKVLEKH
Test [32] concerns the target MICOS complex subunit Mic19 (UniProt Q9CRB9).
Test [33] concerns the target MICOS complex subunit Mic60 (UniProt Q8CAQ8).
Test [34] deals with MICOS complex subunit Mic26 (UniProt Q9DCZ4).
MICOS complex subunit Mic26, sequence (Q9DCZ4 whole entry, one chain of several): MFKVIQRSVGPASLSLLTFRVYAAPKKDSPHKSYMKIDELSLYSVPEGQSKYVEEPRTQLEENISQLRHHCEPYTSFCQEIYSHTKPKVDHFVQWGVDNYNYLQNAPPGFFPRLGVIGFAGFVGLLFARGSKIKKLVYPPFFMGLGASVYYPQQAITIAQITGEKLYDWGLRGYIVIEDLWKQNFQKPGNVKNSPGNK
The target of test [35] is NADH-ubiquinone oxidoreductase 75 kDa subunit, mitochondrial (UniProt Q91VD9).
Test [36] deals with Double-stranded RNA-binding protein Staufen homolog 1 (UniProt Q9Z108).
The target of test [37] is DnaJ homolog subfamily C member 11 (UniProt Q5U458).
Test [38] has as its target Mitochondrial import inner membrane translocase subunit TIM14 (UniProt Q9CQV7).
Test [39] deals with Cytochrome b-c1 complex subunit 2, mitochondrial (UniProt Q9DB77).
Cytochrome b-c1 complex subunit 2, mitochondrial, sequence (Q9DB77 whole entry, one chain of several): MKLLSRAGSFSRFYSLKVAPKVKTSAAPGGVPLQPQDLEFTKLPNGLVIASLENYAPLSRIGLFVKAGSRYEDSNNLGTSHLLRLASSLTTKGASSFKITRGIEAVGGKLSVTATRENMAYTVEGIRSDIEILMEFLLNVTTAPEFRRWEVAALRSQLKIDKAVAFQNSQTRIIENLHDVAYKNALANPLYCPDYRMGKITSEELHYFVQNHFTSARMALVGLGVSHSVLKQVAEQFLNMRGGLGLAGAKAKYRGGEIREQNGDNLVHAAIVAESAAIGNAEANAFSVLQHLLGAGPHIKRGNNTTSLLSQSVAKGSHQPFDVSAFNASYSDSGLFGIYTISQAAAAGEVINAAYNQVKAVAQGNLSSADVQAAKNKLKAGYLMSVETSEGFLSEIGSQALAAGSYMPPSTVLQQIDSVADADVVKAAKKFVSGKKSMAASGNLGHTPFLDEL

Results on 34 substances are retold here after PMC5795388.

NADH dehydrogenase [ubiquinone] 1 beta subcomplex subunit 10, sequence (Q9DCS9 whole entry, one chain of several): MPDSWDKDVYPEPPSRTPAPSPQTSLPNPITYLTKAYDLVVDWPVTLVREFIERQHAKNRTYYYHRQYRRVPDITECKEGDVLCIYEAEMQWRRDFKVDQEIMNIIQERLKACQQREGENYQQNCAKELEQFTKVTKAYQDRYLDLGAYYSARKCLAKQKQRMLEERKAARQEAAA
Cytochrome c oxidase subunit 6C, sequence (Q9CPQ1 whole entry): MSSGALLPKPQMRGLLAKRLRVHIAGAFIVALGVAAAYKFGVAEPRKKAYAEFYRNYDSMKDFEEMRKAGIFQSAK
Cytochrome b, P00158, sequence (P00158 whole entry): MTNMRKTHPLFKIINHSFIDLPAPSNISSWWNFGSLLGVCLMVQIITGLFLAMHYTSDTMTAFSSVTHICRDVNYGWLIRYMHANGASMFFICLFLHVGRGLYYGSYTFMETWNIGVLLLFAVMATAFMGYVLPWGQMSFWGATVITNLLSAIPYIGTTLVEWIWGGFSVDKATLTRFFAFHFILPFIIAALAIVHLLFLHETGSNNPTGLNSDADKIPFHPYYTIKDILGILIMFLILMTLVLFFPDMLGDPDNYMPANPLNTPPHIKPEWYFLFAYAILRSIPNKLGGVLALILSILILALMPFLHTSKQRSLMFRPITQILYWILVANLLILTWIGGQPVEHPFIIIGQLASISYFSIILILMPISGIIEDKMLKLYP
Mitochondrial import inner membrane translocase subunit TIM14, sequence (Q9CQV7 whole entry): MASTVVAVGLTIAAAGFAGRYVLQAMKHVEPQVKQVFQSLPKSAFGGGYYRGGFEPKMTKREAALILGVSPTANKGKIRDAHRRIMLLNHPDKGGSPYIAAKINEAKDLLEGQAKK
Stress-70 protein, mitochondrial, P38647, sequence (P38647 whole entry): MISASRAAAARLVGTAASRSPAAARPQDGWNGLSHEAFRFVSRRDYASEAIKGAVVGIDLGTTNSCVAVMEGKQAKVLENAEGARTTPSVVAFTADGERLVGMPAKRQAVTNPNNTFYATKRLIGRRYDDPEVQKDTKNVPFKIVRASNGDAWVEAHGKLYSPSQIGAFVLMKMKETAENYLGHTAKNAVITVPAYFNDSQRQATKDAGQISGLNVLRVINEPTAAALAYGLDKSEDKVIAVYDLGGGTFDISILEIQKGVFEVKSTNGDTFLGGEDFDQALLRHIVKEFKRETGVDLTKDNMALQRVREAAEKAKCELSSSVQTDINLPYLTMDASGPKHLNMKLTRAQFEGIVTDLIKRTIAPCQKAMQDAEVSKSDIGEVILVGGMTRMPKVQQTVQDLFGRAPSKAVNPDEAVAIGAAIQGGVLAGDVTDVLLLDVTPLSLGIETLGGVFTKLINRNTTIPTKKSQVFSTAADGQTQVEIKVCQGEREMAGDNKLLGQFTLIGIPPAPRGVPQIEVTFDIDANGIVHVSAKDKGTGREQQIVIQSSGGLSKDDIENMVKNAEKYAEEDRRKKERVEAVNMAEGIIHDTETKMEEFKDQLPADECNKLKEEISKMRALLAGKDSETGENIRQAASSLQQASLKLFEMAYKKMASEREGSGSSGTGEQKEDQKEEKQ
ATP synthase F(0) complex subunit g, mitochondrial, sequence (Q9CPQ8 whole entry, one chain of several): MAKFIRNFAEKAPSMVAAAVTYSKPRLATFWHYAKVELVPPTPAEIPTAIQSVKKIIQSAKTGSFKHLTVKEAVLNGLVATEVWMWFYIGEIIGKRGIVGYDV

Turning to “Cytochrome b-c1 complex subunit 6, mitochondrial, P99028”, the “listed as a hit” value in [1] and in test [2] was “yes” each time.

For the substance “NADH dehydrogenase [ubiquinone] 1 beta subcomplex subunit 11, mitochondrial, O09111”, the “listed as a hit” value in test [3] was “yes”.

For the substance “2-oxoglutarate dehydrogenase complex component E1, Q60597”, in [4], the “listed as a hit” value is given as “yes”.

On to “NADH dehydrogenase [ubiquinone] 1 beta subcomplex subunit 4, Q9CQC7”, for which the “listed as a hit” value in test [2] is recorded as “yes”.

As for Cytochrome b, P00158, the “listed as a hit” value in test [5] is given as “yes”.

Turning to “Succinate dehydrogenase [ubiquinone] flavoprotein subunit, mitochondrial, Q8K2B3”, the “listed as a hit” value in test [6] is on record as “yes”.

Consider “Cytochrome c oxidase subunit 7B, mitochondrial, P56393”, for which the “listed as a hit” value in test [7] and in test [8] was “yes” in each case.

Consider Mitochondrial Rho GTPase 1, Q8BG51, for which the “listed as a hit” value in test [9] is recorded as “yes”.

With “NADH dehydrogenase [ubiquinone] 1 alpha subcomplex subunit 8, Q9DCJ5”, in [10], the “listed as a hit” value was “yes”.

“Alpha-ketoglutarate dehydrogenase component 4, Q9CQX8”: the “listed as a hit” value in [4] is on record as “yes”.

Regarding “Aspartate aminotransferase, mitochondrial, P05202”, the “listed as a hit” value in test [6] and in [11] was “yes” in each case.

Turning to “ATP synthase F(0) complex subunit 8, P03930”, the “listed as a hit” value in test [12] is “yes”.

As for “StAR-related lipid transfer protein 7, mitochondrial, Q8R1R3”, the “listed as a hit” value in test [13] was “yes”.

“Mitochondrial import inner membrane translocase subunit Tim10, P62073”: the “listed as a hit” value in test [14] is given as “yes”.

On to “Malate dehydrogenase, mitochondrial, P08249”, for which the “listed as a hit” value in test [15], in [12] and in test [6] was “yes” in each case.

For “Cytochrome b-c1 complex subunit 8, Q9CQ69”, the “listed as a hit” value in test [16] and in test [17] was “yes” throughout.

With “Methylmalonyl-CoA mutase, mitochondrial, P16332”, the “listed as a hit” value in test [18] is recorded as “yes”.

For “Cytochrome c oxidase subunit FA4, Q62425”, the “listed as a hit” value in [19] was “yes”.

With “ATP synthase F(0) complex subunit g, mitochondrial, Q9CPQ8”, the “listed as a hit” value in test [20] is given as “yes”.

Take “NADH dehydrogenase [ubiquinone] 1 beta subcomplex subunit 8, mitochondrial, Q9D6J5”: the “listed as a hit” value in [2] is on record as “yes”.

Consider “Cytochrome c oxidase subunit 4 isoform 1, mitochondrial, P19783”, for which the “listed as a hit” value (with ADP/ATP translocase 1; in test [21]; in test [22]; in test [23]; in test [8]; in test [24]) was “yes” each time. For the same substance, the “listed as a hit” value in test [25] and in [26] was “yes” throughout.

Take “Dihydrolipoyl dehydrogenase, mitochondrial, O08749”: the “listed as a hit” value in test [27] is “yes”.

As to Cytochrome c, somatic, P62897, the “listed as a hit” value in [22] is “yes”.

On to ADP/ATP translocase 1, P48962, for which the “listed as a hit” value in test [28], in [29], in test [21], in [22], in test [23] and in test [30] was “yes” throughout. Further, in the test with Protein FAM162A, the “listed as a hit” value is listed as “yes”.

Consider “Stress-70 protein, mitochondrial, P38647”, for which the “listed as a hit” value in test [31] is listed as “yes”.

For MICOS complex subunit Mic27, Q78IK4, the “listed as a hit” value in [32] and in test [33] was “yes” throughout.

On to Cytochrome c oxidase subunit 6C, Q9CPQ1, for which, in the test with Protein FAM162A, the “listed as a hit” value was “yes”.

In the case of “Trifunctional enzyme subunit alpha, mitochondrial, Q8BMS1”, the “listed as a hit” value in test [12] was “yes”.

As to MICOS complex subunit Mic60, Q8CAQ8, in [34], the “listed as a hit” value is given as “yes”.

As to “NADH dehydrogenase [ubiquinone] iron-sulfur protein 6, mitochondrial, P52503”, the “listed as a hit” value in [35] is “yes”.

For the substance “Acetyl-CoA acetyltransferase, mitochondrial, Q8QZT1”, the “listed as a hit” value in test [36] is reported as “yes”.

On to Metaxin-2, O88441, for which, in test [37], the “listed as a hit” value was “yes”.

Regarding “Mitochondrial import inner membrane translocase subunit TIM16, Q9CQV1”, the “listed as a hit” value in [38] is given as “yes”.

Take “Cytochrome c1, heme protein, mitochondrial, Q9D0M3”: the “listed as a hit” value in test [39] is “yes”.
